Holding throughout (assay): NCI-60 one-dose screen, 48 h (100 = growth as untreated, 0 = no growth, -100 = all killed)
Assay [1] has as its system HCT-15 colon. Conditions: 10 µM unless noted.
The test system of assay [2] is HT29 colon. The following applies: 10 µM unless noted.
Assay [3] relates to SNB-19 CNS. The following applies: 10 µM unless noted.
Assay [4] has as its system U251 CNS. Conditions: 10 µM unless noted.
In assay [5] the test system is PC-3 prostate. The following applies: 10 µM unless noted.
Assay [6] deals with SK-MEL-5 melanoma. Conditions: 10 µM unless noted.
For assay [7], the system named is UACC-62 melanoma. Conditions: 10 µM unless noted.
Assay [8] concerns LOX IMVI melanoma. The following applies: 10 µM unless noted.
For assay [9], the system named is SK-MEL-28 melanoma. Conditions: 10 µM unless noted.
The subject of assay [10] is SK-MEL-2 melanoma. The following applies: 10 µM unless noted.
Assay [11] concerns EKVX NSCLC. Conditions: 10 µM.
Assay [12] has as its system SN12C renal. Conditions: 10 µM unless noted.
Assay [13] relates to UO-31 renal. Conditions: 10 µM unless noted.
Assay [14] relates to TK-10 renal. The following applies: 10 µM unless noted.
Assay [15] relates to ACHN renal. Conditions: 10 µM unless noted.
Assay [16] concerns CAKI-1 renal. Conditions: 10 µM unless noted.
Assay [17] has as its system CCRF-CEM leukemia. The following applies: 10 µM.
Assay [18] deals with MOLT-4 leukemia. Conditions: 10 µM unless noted.
The subject of assay [19] is A498 renal. Conditions: 10 µM unless noted.
Assay [20] has as its system SNB-75 CNS. Conditions: 10 µM unless noted.

This is part of a sample that, as a whole, favours compounds with a hit. Of some 83,000 tested, about 20% had one in any assay.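 Method: cells in 96-well plates; compound added at one concentration; 48 h incubation; percent growth measured; values under 10 scored active.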 A number with no mark means an inactive call. The source made the active and inactive calls.

On to `COc1ccccc1CNCCCN1C(=O)c2ccc3c4c(ccc(c24)C1=O)C(=O)N(CCCNCc1ccccc1OC)C3=O`, for which the growth in assay [1] is -69.2% (active); in [2] it was -59.5% (active); in assay [3], -68.8% (active); in assay [4], -89.5% (active); in assay [5], -59.9% (active); in assay [6], -100% (active). In addition, the growth was -72.5% (active) in assay [7]; -63.1% (active) in [8]; -90.6% (active) in assay [9]; -80.5% (active) in assay [10]; -63.6% (active) in assay [11]; -78.2% (active) in assay [12]. Further, the growth was -84% (active) in [13]; -77.9% (active) in assay [14]; -46.8% (active) in assay [15]; -29.1% (active) in [16]; -12.7% (active) in assay [17]; -37% (active) in [18].
With `COc1ccc(-c2nc(Nc3nc4ccccc4[nH]3)nc(N)c2C#N)cc1`, the growth in assay [1] is 101%; in assay [2], 96%; in assay [3] it was 98.1%; in assay [4], 110%; in assay [5], 88.1%; in assay [6], 95.3%. For the same compound, the growth in assay [7] was 89.3%; in assay [8] it was 93.9%; in assay [9], 114%; in [10], 97.6%; in [11] it was 92.4%; in [12], 90.8%. Further, the growth in [13] was 72.9%; in [14], 95.9%; in [15], 96.6%; in assay [16], 93.3%; in [19], 119%; in assay [17], 95.4%. In addition, the growth in assay [18] was 95%.
In the case of `Cc1c([C@H](C(Cl)Cl)[C@H](O)[C@H]2C[C@H](C)C(=O)O2)ccc2c1C(=O)[C@H]1[C@H]2C[C@@H](Br)[C@@]23O[C@@H](CO[C@H]2O)CC13C` (stereo partly specified), the growth was 7.63% (active) in assay [1]; 13.1% in assay [2]; 58.4% in assay [20]; 14.4% in assay [4]; 30.4% in [5]; 26.6% in assay [7]. Moreover, the growth in [8] was 33.4%; in assay [9] it was 47.6%; in assay [10], 74%; in assay [11], 27.7%; in [12], 25.1%; in [13], 56.2%. Also, the growth is 45.9% in assay [15]; -31.4% (active) in [16]; -22.6% (active) in [19]; 17.2% in [17]; 16.4% in assay [18].
`CCCCCCCCCCCCCCCCC(=O)O.CCCCCCCCCCCCCCCCCC(=O)O.CCCCCCCCCCCCCCCCCC(=O)O.CCCCCCCCCCCCCCCCCC(=O)O.CCCCCCCCCCCCCCCCCC(=O)O.CO[CH-]OC12COC1CC(O)C1(C)C(O)C(OC(C)O)C3=C(C)C(OC(=O)C(O)C([NH-])c4ccccc4)CC(O)(C(OC(=O)c4ccccc4)C21)C3(C)C.[Cu+].[Zn].[Zn].[Zn].[Zn].[Zn]` (stereo unspecified): the growth in [1] was 20.5%; in [2], 12%; in assay [3] it was 29.6%; in assay [4], 33.6%; in assay [5], 30.5%; in assay [6], 38.4%. Also, the growth in assay [7] is 42.8%; in [8] it was 39.4%; in assay [9], 80.4%; in assay [10], 69.3%; in assay [11], 29.5%; in assay [12], 29.9%. Further, the growth in [13] was 27.2%; in [14] it was 48%; in assay [15], 36.2%; in assay [16], 27%; in [19], 45.6%; in assay [17] it was 23.7%. For the same compound, in [18], the growth is 29%.
For `COc1cc2cc3cc4cc(OC)c(OC)cc4c(C)[n+]3cc2cc1OC` (tested in a mixture with another compound), the growth in [1] is 91.8%; in assay [2] it was 79.2%; in assay [3], 96.2%; in assay [4], 76.9%; in [5] it was 67.8%; in assay [6], 82.4%. In addition, the growth in assay [7] was 84.3%; in assay [8], 84.4%; in [9] it was 116%; in assay [10], 69.5%; in assay [11], 60.8%; in [12], 85.7%. Moreover, the growth in assay [13] is 59.6%; in assay [14], 117%; in assay [15], 95.2%; in assay [19] it was 93.6%; in [18], 40.1%.
As to `O=C(Nc1ccc(-n2cc(-c3ccncc3)c(-c3ccc(Cl)c(O)c3)n2)cc1)c1ccc(Cl)c(Cl)c1`, the growth in assay [1] was 12.2%; in assay [2], -34.7% (active); in assay [3], 77.1%; in [5] it was 17.2%; in [6] it was -99.3% (active); in assay [7], 11.3%. Moreover, the growth in [8] was 29.1%; in assay [9], -7.55% (active); in [11], 61.8%; in assay [12] it was 65.7%; in assay [13], 14.8%; in assay [14], 33%. The growth was 38.4% in [15]; 0.324% (active) in [16]; 83.8% in assay [19]; 40.2% in [17]; 22.3% in assay [18].
With `O=c1c2c(c3ccccc3n1-c1ccccc1)NC(=S)NC2c1ccccc1` (stereo unspecified), the growth was 97.1% in assay [1]; 132% in [2]; 99% in [3]; 107% in assay [4]; -47.1% (active) in [5]; 97.9% in assay [6]. For the same compound, the growth is 96% in assay [7]; 97.9% in [8]; 97.1% in [11]; 90.4% in assay [12]; 226% in [14]; 96.1% in assay [15]. Besides, the growth in [16] was 105%; in [19], 102%; in assay [17], -25% (active); in assay [18], 66.2%.
In the case of `Cc1cc2cn3c4ccc(O)cc4nc(N)c3c2cc1C`, the growth is 7.85% (active) in assay [1]; -65.6% (active) in assay [2]; 29.1% in assay [3]; -5.52% (active) in assay [4]; 25.4% in [5]; -62.4% (active) in assay [6]. Further, the growth in [7] was 46.9%; in assay [8] it was 27.4%; in assay [9], -4.38% (active); in [11] it was 37.2%; in [12] it was 44.6%; in assay [13] it was 6.2% (active). Besides, the growth was 5.03% (active) in assay [14]; 7.58% (active) in [15]; -4.28% (active) in [16]; 21.1% in assay [19]; 11.5% in assay [17]; 5.17% (active) in [18].

Source of the values: PubChem BioAssay (NCI).
